This is part of a sample that, as a whole, favours compounds with a hit. Of some 83,000 tested, about 20% had one in any assay.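 The test compound was applied at a single concentration to cells in 96-well plates for 48 hours, and percent growth was recorded.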 A number with no mark means an inactive call. Active and inactive are the calls of the source. Rule for the calls: active = growth percent below 10; inactive = the rest.
Experiments:
Assay in all cases: NCI-60 one-dose screen, 48 h (100 = growth as untreated, 0 = no growth, -100 = all killed)
Settings in all cases: 10 µM unless noted
[1] = tested on: NCI-H23 lung
[2] = tested on: NCI-H226 lung
[3] = tested on: NCI-H322M lung
[4] = tested on: HOP-62 NSCLC
[5] = tested on: NCI-H460 lung
[6] = tested on: HOP-92 NSCLC
[7] = tested on: NCI-H522 lung
[8] = tested on: A549/ATCC NSCLC
[9] = tested on: 786-0 renal
[10] = tested on: COLO 205 colon

Structure (SMILES)	growth [1]	growth [2]	growth [3]	growth [4]	growth [5]	growth [6]	growth [7]	growth [8]	growth [9]	growth [10]
CCN(CC)CCC(=O)c1ccc(OC)c2ccccc12	90.8%	115%	90.9%	83.4%	99.8%	102%	12.6%	100%	98.7%	109%
c1ccc2sc(SCCCn3ccnc3)nc2c1	81.4%	74.8%	98.7%	99.7%	97.8%	78.9%	50.4%	74.9%	104%	98.2%
COc1ccc(/C=C/C(=O)c2ccc(NC(=O)c3cc4cc5ccccc5nc4s3)cc2)cc1OC	87%	86%	84.2%	92.3%	99.9%	108%	95.9%	105%	106%	99.5%
Cc1ccc(S(=O)(=O)N(CCc2ccc(Cl)cc2)S(=O)(=O)c2ccc(C)cc2)cc1	90.9%	75.2%	93.1%	103%	101%	88.1%	77.4%	88.3%	94.4%	111%
CS(=O)(CCCCN=C=S)=NC(=O)c1c(F)c(F)c(F)c(F)c1F (centres undefined)	96.7%	99.6%	108%	111%	88.4%	107%	57%	80.3%	89%	89.4%
O=C([C@@H](COCc1ccccc1)N1C(=O)[C@@H](N2C(=O)OC[C@@H]2c2ccccc2)[C@H]1/C=C/c1ccccc1)N1CCC(CCN2CCCCC2)CC1	87%	93.8%	83.2%	77.8%	94.2%	76.1%	57.1%	75.4%	83.3%	65.1%
O=C(CCCCN1CCOCC1)Nc1ccc(Cn2nnc3c2C(=O)c2nnn(Cc4ccc(NC(=O)CCCCN5CCOCC5)cc4)c2C3=O)cc1	-18% (active)	-52.2% (active)	-89.3% (active)	-59.1% (active)	-39.8% (active)	-40.3% (active)	-68.3% (active)	-68.3% (active)	-50.5% (active)	-78.8% (active)
c1ccc2c(Nc3cccc4ccccc34)cccc2c1	73.4%	72.3%	103%	56.3%	42.9%	28.1%	46.4%	48.1%	81.2%	58.3%
O=c1ccc2cc3ccccc3cc2[nH]1	93.1%	94%	114%	95.4%	93.8%	84.8%	98.8%	102%	103%	121%
COCCCN=C(N)c1ccc(NC(=O)c2ccc(C(=O)Nc3ccc(C(N)=NCCCOC)cc3)cc2)cc1	82.1%	90.7%	90.5%	81.6%	102%	134%	97.5%	106%	87.7%	105%
COc1ccc(C(=O)COc2ccc(/C=C3\Oc4ccc(Cl)cc4C3=O)cc2)cc1	67.6%	92%	96.6%	100%	111%	48.9%	80.5%	95.1%	106%	96%
O=C(N/N=C/c1ccc(O)cc1O)c1cccnc1	45.3%	70.5%	29.9%	43.2%	10.9%	56.4%	-6.04% (active)	46.4%	37.9%	23.4%
CC(=O)Nc1ccc2c(c1)c(NC(C)=O)nn2C(=O)Nc1ccc(Cc2ccccc2)cc1	26.8%	62.7%	75.1%	44.3%	76.4%	-42.8% (active)	76.3%	92.1%	67.9%	102%
Cc1nn(-c2ccccc2)c2nc(C)n(-c3ccc(Br)cc3)c(=O)c12	16%	49%	51.3%	35.1%	7.92% (active)	56.3%	-14.1% (active)	21.3%	43.3%	1.32% (active)
CCOC(=O)/C=C/C(=O)[C@H](CC(C)C)NC(=O)[C@H](Cc1ccccc1)NC(=O)OCc1ccccc1	91%	102%	103%	108%	84.9%	79.7%	18%	73.3%	30%	67.5%
CCOC(=O)C(Cc1cc(I)c(O)c(I)c1)NC(=O)c1ccccc1 (centres undefined)	102%	93.1%	101%	78.8%	104%	-14.2% (active)	87.5%	83.8%	97.6%	108%
COc1cc2nc3cc([N+](=O)[O-])ccc3c(NCCCNCC(C)(C)O)c2cc1OC	-47.4% (active)	-37.6% (active)	-24.8% (active)	-53.3% (active)	-48.5% (active)	-53.9% (active)	-56.7% (active)	-30.9% (active)	-61.6% (active)	-81.2% (active)
COc1ccc(-c2cc(C(=O)N=Nc3c(O)[nH]c4ccccc34)no2)cc1	101%	94%	103%	91.6%	102%	100%	82.4%	107%	104%	111%
COc1ccc(C(=O)/C=C/c2c(Cl)c3c(c(OC)c2Cl)OCC(=O)N3)cc1	43.1%	62.9%	79.8%	21%	12%	74.5%	12.7%	61.1%	58.2%	62.1%
CCN(CC)CC(O)CNc1c2ccc([N+](=O)[O-])cc2nc2cc(OC)c(OC)cc12 (centres undefined)	-27.2% (active)	-39.1% (active)	-43.5% (active)	-51% (active)	-49.6% (active)	-57.4% (active)	-65.6% (active)	-22% (active)	-8.36% (active)	-71% (active)
CC1CN(Cc2ccco2)C(=S)N(c2ccccc2)C1=O (centres undefined)	108%	97.3%	99.4%	88.1%	98.5%	92.7%	92.9%	110%	103%	128%
CC(=O)C1=C(O)C=C2Oc3c(C(=O)/C=C/c4cc(C(F)(F)F)cc(C(F)(F)F)c4)c(O)c(C)c(O)c3[C@]2(C)C1=O	-55.8% (active)	-56.5% (active)	-44.8% (active)	-52.6% (active)	-32.6% (active)	-41.2% (active)	-36% (active)	-46.7% (active)	-46.3% (active)	-66.6% (active)
CC/C=C\C[C@H](O)C/C=C1/C(=O)C=C[C@@H]1C/C=C\CCCC(=O)OC(C)C	-40.1% (active)	-39% (active)	-1.62% (active)	-44.2% (active)	0.788% (active)	-0.165% (active)	-54.2% (active)	-39.2% (active)	-50.8% (active)	-73.8% (active)
CN(C)c1ccc(C2Nc3ccccc3-n3cccc32)cc1 (centres undefined)	102%	82.8%	91.9%	107%	85.8%	89.7%	113%	98.3%	108%	96%
C=C1CC2(OC1=O)C(=O)N(CCCCCCCN1C(=O)C3(CC(=C)C(=O)O3)c3ccccc31)c1ccccc12 (centres undefined)	52.6%	63%	87%	117%	38%	-1.35% (active)	-48.1% (active)	83.7%	46.7%	12.8%
CN1CCN(Cc2ccc(NC(=O)c3[nH]ncc3Nc3ncnc4[nH]ccc34)cc2)CC1	-12.2% (active)	-21.3% (active)	3.32% (active)	14.1%	2.62% (active)	-7.91% (active)	1.39% (active)	11.4%		-51% (active)

Reference: PubChem BioAssay (NCI)
